Experimental data: PubChem BioAssay (EPA / NIEHS)
Activity calls are given as the source filed them. Rule for the calls: active = hit-call score of the fitted dose curve at least 0.9, where 1 is the maximum; inactive = score below 0.9.

Columns and labels:
[1] = read-out: TIMP metallopeptidase inhibitor 2 (TIMP2), TIMP2 (gene 7077); experiment: BSK_KF3CT_TIMP2: BioMAP Diversity Plus: KF3CT Assay for TIMP metallopeptidase inhibitor 2 (TIMP2) Biomarker Activity (AID 2283071); conditions: primary human keratinocytes with fibroblasts; actives raise or lower the signal
In short: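 Co-culture of human primary keratinocytes and foreskin fibroblasts, measured 24 h after chemical dosing. TIMP-2 quantified by ELISA and fitted in both directions relative to DMSO. Cytotoxicity checked in parallel cultures by SRB total-protein staining.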

[2] = read-out: Transforming growth factor beta 1 (TGFb1), TGFB1 (gene 7040); experiment: BSK_KF3CT_TGFb1: BioMAP Diversity Plus: KF3CT Assay for Transforming growth factor beta 1 (TGFb1) Biomarker Activity (AID 2283072); conditions: primary human keratinocytes with fibroblasts; actives raise or lower the signal
In short: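 Human keratinocyte/foreskin fibroblast co-culture; TGF-b1 measured by ELISA 24 h after dosing, fitted bidirectionally versus DMSO. Cytotoxicity checked in parallel cultures by total protein (SRB staining, 560 nm).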

[3] = read-out: C-C motif chemokine 2 (Homo sapiens) (UniProt P13500); experiment: BSK_KF3CT_MCP1: BioMAP Diversity Plus: KF3CT Assay for Monocyte Chemoattractant Protein 1 (MCP1/CCL2) Biomarker Activity (AID 2283073); conditions: primary human keratinocytes with fibroblasts; actives raise or lower the signal
In short: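 Human keratinocyte plus foreskin fibroblast primary co-culture exposed to chemical for 24 h. MCP-1 levels measured by ELISA. Bidirectional curve fitting relative to DMSO negative control as baseline.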

[4] = read-out: Matrix Metallopeptidase 9 (MMP9), MMP9 (gene 4318); experiment: BSK_KF3CT_MMP9: BioMAP Diversity Plus: KF3CT Assay for Matrix Metallopeptidase 9 (MMP9) Biomarker Activity (AID 2283074); conditions: primary human keratinocytes with fibroblasts; actives raise or lower the signal;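 for AC50: MMP9 protein level quantified by ELISA in the co-culture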
In short: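 Keratinocyte plus foreskin fibroblast human primary skin co-culture was dosed with chemical and MMP-9 was quantified by ELISA 24 h later. Bidirectional curve fitting used DMSO as negative control and activity baseline.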

CD40, CD40 (gene 958) [5] = experiment: BSK_LPS_CD40: BioMAP Diversity Plus: LPS Assay for CD40 Biomarker Activity (AID 2283076); conditions: primary human HUVEC with PBMC; actives raise or lower the signal
In short: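 Primary human umbilical vein endothelial cells co-cultured with peripheral blood mononuclear cells, LPS-stimulated, were dosed with chemical and read 24 h later. CD40 levels were measured by ELISA and fitted bidirectionally against DMSO as negative control and baseline.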

[6] = read-out: E-selectin (Homo sapiens) (UniProt P16581); experiment: BSK_LPS_Eselectin: BioMAP Diversity Plus: LPS Assay for Eselectin Biomarker Activity (AID 2283077); conditions: primary human HUVEC with PBMC; actives raise or lower the signal
In short: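 Human umbilical vein endothelial cells co-cultured with peripheral blood mononuclear cells under LPS stimulation; E-selectin measured by ELISA 24 h after chemical dosing. Activity fitted bidirectionally against DMSO as negative control and baseline.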

[7] = read-out: Interleukin-8 (IL8), CXCL8 (gene 3576); experiment: BSK_LPS_IL8: BioMAP Diversity Plus: LPS Assay for Interleukin-8 (IL8) Biomarker Activity (AID 2283078); conditions: primary human HUVEC with PBMC; actives raise or lower the signal
In short: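 Human umbilical vein endothelial cells co-cultured with PBMC were stimulated with LPS; IL-8 levels were measured by ELISA 24 h after chemical dosing. Activity was fitted bidirectionally against DMSO as negative control and baseline.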

[8] = BSK_LPS_SRB: Viability Assessment in the BioMAP Diversity Plus: LPS Assay (AID 2283079); conditions: primary human HUVEC with PBMC;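 note: total protein by sulforhodamine B absorbance as a cytotoxicity measure; measured one day after compound addition; fitted in both directions against DMSO so loss or gain of signal counts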
In short: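 Human umbilical vein endothelial cells co-cultured with PBMC (LPS system) were dosed for 24 h. Total protein was stained with 0.1% sulforhodamine B after 10% TCA fixation, read at 560 nm, and fitted bidirectionally against DMSO baseline.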

[9] = read-out: Interleukin-1 alpha (IL1a), IL1A (gene 3552); experiment: BSK_LPS_IL1a: BioMAP Diversity Plus: LPS Assay for Interleukin-1 alpha (IL1a) Biomarker Activity (AID 2283080); conditions: primary human HUVEC with PBMC; actives raise or lower the signal
In short: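 Human umbilical vein endothelial cells co-cultured with peripheral blood mononuclear cells were LPS-stimulated and exposed to test chemicals for 24 h. IL-1 alpha was quantified by ELISA, with bidirectional curve fitting against DMSO as the negative control and baseline.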

[10] = read-out: Monocyte Chemoattractant Protein-1 (MCP1), CCL2 (gene 6347); experiment: BSK_LPS_MCP1: BioMAP Diversity Plus: LPS Assay for Monocyte Chemoattractant Protein-1 (MCP1) Biomarker Activity (AID 2283081); conditions: primary human HUVEC with PBMC; actives raise or lower the signal;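 for AC50: secreted MCP-1 protein quantified by ELISA in culture supernatant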
In short: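 HUVEC plus PBMC co-culture (human primary cells, LPS system) exposed to test chemical for 24 h; MCP-1 measured by ELISA. Bidirectional curve fitting against DMSO baseline; parallel SRB total-protein staining flags overt cytotoxicity.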

[11] = BSK_LPS_PGE2: BioMAP Diversity Plus: LPS Assay for Prostaglandin E2 (PGE2) Biomarker Activity (AID 2283082); conditions: primary human HUVEC with PBMC; actives raise or lower the signal;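 for AC50: secreted prostaglandin E2 measured by ELISA in LPS-stimulated co-culture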
In short: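 HUVEC plus human PBMC co-culture stimulated with LPS; secreted PGE2 quantified by ELISA 24 h after chemical dosing. Activity fitted bidirectionally against DMSO baseline; parallel SRB staining (0.1% SRB after 10% TCA fixation, 560 nm) flags overt cytotoxicity.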

[12] = read-out: Macrophage colony-stimulating factor (MCSF), CSF1 (gene 1435); experiment: BSK_LPS_MCSF: BioMAP Diversity Plus: LPS Assay for Macrophage colony-stimulating factor (MCSF) Biomarker Activity (AID 2283083); conditions: primary human HUVEC with PBMC; actives raise or lower the signal
In short: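 Human umbilical vein endothelial cells co-cultured with peripheral blood mononuclear cells were exposed to compound for 24 h. M-CSF levels were measured by ELISA, and bidirectional curve fitting used DMSO as the negative control and baseline.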

[13] = read-out: Tissue Factor, F3 (gene 2152); experiment: BSK_LPS_TissueFactor: BioMAP Diversity Plus: LPS Assay for Tissue Factor Biomarker Activity (AID 2283084); conditions: primary human HUVEC with PBMC; actives raise or lower the signal
In short: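 Human umbilical vein endothelial cells co-cultured with peripheral blood mononuclear cells were dosed and stimulated with LPS. Cell-surface CD142 was quantified by ELISA at 24 h. Activity was fitted bidirectionally against DMSO baseline.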

[14] = read-out: Tumor necrosis factor (Homo sapiens) (UniProt P01375); experiment: BSK_LPS_TNFa: BioMAP Diversity Plus: LPS Assay for Tumour Necrosis Factor alpha (TNFa) Biomarker Activity (AID 2283085); conditions: primary human HUVEC with PBMC; actives raise or lower the signal
In short: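 Human umbilical vein endothelial cells co-cultured with PBMC and stimulated with LPS. TNFa was measured by ELISA 24 h after chemical dosing, fitted bidirectionally relative to DMSO.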

CD38, CD38 (gene 952) = experiment: BSK_SAg_CD38: BioMAP Diversity Plus: SAg Assay for CD38 Biomarker Activity (AID 2283087); conditions: primary human HUVEC with PBMC; actives raise or lower the signal
In short: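 Human HUVEC plus PBMC co-culture stimulated with superantigen; CD38 measured by ELISA 24 h after chemical dosing. Fluorescence read-out, bidirectional fit against DMSO; cytotoxicity tracked in parallel by SRB and Alamar Blue.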

CD40, CD40 (gene 958) [15] = experiment: BSK_SAg_CD40: BioMAP Diversity Plus: SAg Assay for CD40 Biomarker Activity (AID 2283088); conditions: primary human HUVEC with PBMC; actives raise or lower the signal
In short: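 Human umbilical vein endothelial cells co-cultured with PBMC; CD40 levels measured by ELISA with fluorescence read-out 24 h after chemical dosing. Gain or loss of signal fitted bidirectionally against DMSO baseline.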

[16] = read-out: Monocyte Chemoattractant Protein-1 (MCP1), CCL2 (gene 6347); experiment: BSK_SAg_MCP1: BioMAP Diversity Plus: SAg Assay for Monocyte Chemoattractant Protein-1 (MCP1) Biomarker Activity (AID 2283090); conditions: primary human HUVEC with PBMC; actives raise or lower the signal
In short: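 MCP-1 levels in the endothelial–PBMC SAg co-culture were quantified by ELISA at 24 h post-dosing; both increases and decreases versus DMSO scored. Cytotoxicity monitored by SRB total protein in parallel cultures.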

CD69, CD69 (gene 969) = experiment: BSK_SAg_CD69: BioMAP Diversity Plus: SAg Assay for CD69 Biomarker Activity (AID 2283089); conditions: primary human HUVEC with PBMC; actives raise or lower the signal
In short: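 Values derive from bidirectional fitting relative to DMSO vehicle. Cells: umbilical vein endothelium plus peripheral blood mononuclear cells, treated 24 h before fluorescent ELISA for CD69.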

[17] = read-out: Vascular cell adhesion molecule 1 (VCAM1), VCAM1 (gene 7412); experiment: BSK_LPS_VCAM1: BioMAP Diversity Plus: LPS Assay for Vascular cell adhesion molecule 1 (VCAM1) Biomarker Activity (AID 2283086); conditions: primary human HUVEC with PBMC; actives raise or lower the signal
In short: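 Human umbilical vein endothelial cells co-cultured with PBMC and stimulated with LPS; VCAM-1 measured by ELISA 24 h after dosing. Bidirectional curve fitting against DMSO baseline; cytotoxicity tracked in parallel by SRB total-protein staining.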

Measured: AC50

Tumor necrosis factor (Homo sapiens), sequence (P01375 whole entry, looked up): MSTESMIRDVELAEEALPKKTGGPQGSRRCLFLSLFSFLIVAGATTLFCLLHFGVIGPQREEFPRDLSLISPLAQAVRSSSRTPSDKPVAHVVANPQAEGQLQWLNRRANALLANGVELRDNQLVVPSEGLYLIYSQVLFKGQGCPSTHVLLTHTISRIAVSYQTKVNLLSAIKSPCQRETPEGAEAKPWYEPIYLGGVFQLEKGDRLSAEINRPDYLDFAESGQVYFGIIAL
E-selectin (Homo sapiens), sequence (P16581 whole entry, looked up): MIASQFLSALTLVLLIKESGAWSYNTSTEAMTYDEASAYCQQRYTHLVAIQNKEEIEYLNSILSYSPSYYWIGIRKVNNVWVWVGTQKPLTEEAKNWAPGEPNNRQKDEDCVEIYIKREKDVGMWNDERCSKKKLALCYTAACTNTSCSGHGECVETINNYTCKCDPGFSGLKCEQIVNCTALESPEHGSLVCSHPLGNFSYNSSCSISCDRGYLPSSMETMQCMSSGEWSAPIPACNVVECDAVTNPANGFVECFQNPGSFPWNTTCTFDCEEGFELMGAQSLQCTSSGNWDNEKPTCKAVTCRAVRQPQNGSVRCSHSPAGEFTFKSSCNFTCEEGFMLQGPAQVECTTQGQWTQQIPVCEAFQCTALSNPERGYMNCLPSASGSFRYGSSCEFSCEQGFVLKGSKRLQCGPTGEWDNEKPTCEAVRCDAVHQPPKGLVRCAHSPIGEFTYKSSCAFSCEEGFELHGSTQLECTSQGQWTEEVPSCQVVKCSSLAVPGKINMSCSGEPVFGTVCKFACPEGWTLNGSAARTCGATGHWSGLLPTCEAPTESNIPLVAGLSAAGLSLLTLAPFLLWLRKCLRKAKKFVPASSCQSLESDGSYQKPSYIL

CON=C(C(=O)OC)c1ccccc1CON=C(C)c1cccc(C(F)(F)F)c1
inactive: [1] | [2] | [9] | [13]
active: [3] 6.61 µM | [4] 3.97 µM | CD40, CD40 (gene 958) [5] 13.5 µM | [6] 0.25 µM | [7] 3.35 µM | [8] 6.96 µM | [10] 2.93 µM | [11] 1.14 µM | [12] 5.49 µM | [14] 5.02 µM | CD38, CD38 (gene 952) 5.63 µM | CD40, CD40 (gene 958) [15] 5.02 µM | [16] 4.09 µM

C#CC(C)(C)NC(=O)c1cc(Cl)cc(Cl)c1
inactive: [1] | [2] | [3] | [4] | CD40, CD40 (gene 958) [5] | [6] | [7] | [8] | [9] | [10] | [11] | [12] | [13] | [14] | CD38, CD38 (gene 952) | CD40, CD40 (gene 958) [15] | CD69, CD69 (gene 969) | [16]

CCCCOC(=O)[C@@H](C)Oc1ccc(Oc2ccc(C#N)cc2F)cc1
inactive: [1] | [2] | [3] | [4] | CD40, CD40 (gene 958) [5] | [6] | [7] | [8] | [9] | [10] | [11] | [12] | [13] | [14] | [17] | CD38, CD38 (gene 952) | CD40, CD40 (gene 958) [15] | CD69, CD69 (gene 969) | [16]

CC(C1CC1)C(O)(Cn1cncn1)c1ccc(Cl)cc1 (centres undefined)
inactive: [1] | [2] | [3] | [4] | CD40, CD40 (gene 958) [5] | [6] | [7] | [8] | [9] | [10] | [11] | [12] | [13] | CD38, CD38 (gene 952) | CD40, CD40 (gene 958) [15] | CD69, CD69 (gene 969) | [16]
active: [14] 4.36 µM

CN(C)NC(=O)CCC(=O)O
inactive: [1] | [2] | [3] | [4] | CD40, CD40 (gene 958) [5] | [6] | [7] | [8] | [9] | [10] | [11] | [12] | [13] | [14] | CD38, CD38 (gene 952) | CD40, CD40 (gene 958) [15] | CD69, CD69 (gene 969) | [16]

COc1cccc(C(=O)NN(C(=O)c2cc(C)cc(C)c2)C(C)(C)C)c1C
inactive: [1] | [2] | [3] | [4] | CD40, CD40 (gene 958) [5] | [6] | [7] | [8] | [9] | [10] | [11] | [12] | [13] | [14] | [17] | CD38, CD38 (gene 952) | CD40, CD40 (gene 958) [15] | CD69, CD69 (gene 969) | [16]
